Assay results as given in PubChem BioAssay AID624331 (National Center for Advancing Translational Sciences (NCATS), 2012).
Results filed as inconclusive are left out. Where a call stands in place of a potency, no number is given. The source made the active and inactive calls. The call rests on the fitted dose curve; in most records, active means well fitted activation curve with a large enough effect; inconclusive means small, poorly fitted or top-dose-only effect; inactive means no such curve, though single readings can be large or run the other way.

Experiment: qHTS assay for re-activators of p53 using a Luc reporter: Hit Validation with no p53 Expressed
Conditions: p53-null cells, luciferase reporter counter-screen; series mostly up to 46.1 µM
Outline: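 Without p53 expression, cells (1000/well, Opti-MEM + 10% FBS) were exposed 24 h at 37 deg C to compounds in a 1:5 series from 10 mM stock (top 46.1 µM in well). Luminescent signal read 10 min after Amplite addition; actives flag unspecific activation.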
Potency means the concentration at half of the fitted maximal effect.

SMILES | Potency
N#CC1=C(N)N2C(=C(C#N)C13CCCCC3)SC1CCCCC12O (centres undefined) | inactive
COC(=O)c1ccc(CSc2nnc(-c3c[nH]c4ccccc34)n2-c2ccccc2)cc1 | inactive
CN(C)c1ccc(N=Cc2nc(-c3ccccc3)oc2OC(=O)c2cccc(Cl)c2)cc1 | inactive
CCOc1ccc(NC(=O)/C=C/c2ccccc2)c([N+](=O)[O-])c1 | inactive
CC(C)(C)CC(=O)O/N=C(\N)c1ccccn1 | 164 nM (active)
Cc1nn(-c2ccccc2)c(N)c1Sc1ccc([N+](=O)[O-])cc1 | inactive
CC(=O)c1ccc(NC(=O)CCc2nnc3ccc(NCc4ccco4)nn23)cc1 | inactive
c1ccc(Oc2cc(-n3cncn3)ncn2)cc1 | inactive
Cc1ccc(-c2cc3nc(C)cc(NCc4ccco4)n3n2)cc1 | inactive
COc1ccccc1NC(CC(=O)c1ccccc1)C(=O)OCC(=O)c1ccc(C)c(C)c1 (centres undefined) | inactive
CC(C)C(=O)NC(c1cccs1)c1cc([N+](=O)[O-])c2cccnc2c1O (centres undefined) | inactive
Cc1cc(C(c2nnnn2Cc2ccccc2)N2CCOCC2)c(C)n1-c1ccc2c(c1)OCO2 (centres undefined) | inactive
Cc1cc2[nH]c3ccccc3c2c(C)n1 | inactive
CC12CCC(C(=O)N(CSC(=S)N/N=C\c3ccccc3O)C1=O)C2(C)C (centres undefined) | inactive
O=C1c2cccc3cc([N+](=O)[O-])cc(c23)C(=O)N1CCN1CCCC1 | inactive
O=C(CSCC(=O)Nc1cccc([N+](=O)[O-])c1)Nc1ccccc1 | inactive
CN1CCN(C(=O)c2cc3ccccc3cc2O)CC1 | inactive
CC(C)c1ccc(NC(=O)c2snc3ccc(Cl)cc23)cc1 | 1030 nM (active)
CCOC(=O)c1[nH]nc(C(=O)c2ccc(Br)cc2)c1O | inactive
COCCCN(C(C)=O)c1nc(-c2ccc(OC)cc2)cs1 | inactive

SMILES | Potency
C=Cc1ccc(Cn2c(=O)n(CCCOC)c(=O)c3sccc32)cc1 | inactive
Cc1ccc(C(=O)OCC(=O)NCC2COc3ccccc3O2)cc1 (centres undefined) | inactive
Cc1cc(C(=O)Nc2nc3c(s2)CCCC3)cs1 | inactive
O=C(CC1CCCCC1)NCc1ccc(Cl)cc1 | inactive
Cc1ccc(C(=O)NC2CC2)cc1S(=O)(=O)N1CCOCC1 | inactive
O=c1c2ccccc2oc2nc(-c3ccco3)n(-c3ccccc3)c(=O)c12 | inactive
Cc1cnc(C(=O)OCC(=O)Nc2ccc(OCc3ccccc3)cc2)cn1 | inactive
COC(=O)c1nn(-c2ccc(-c3ccccc3)cc2)cc1O | inactive
O=C(Nc1nnc(-c2cccs2)o1)c1cccc(Oc2ccccc2)c1 | inactive
O=C(COc1ccccc1Cl)Nc1ccc(Cl)cn1 | inactive
COc1ccccc1/C=C/C(=O)Nc1ccc2c(c1)CCC2 | 2910 nM (active)
COc1ccc2oc(C(=O)Nc3nc(C)cs3)c(C)c2c1 | inactive
O=C(Nc1ccc(NC(=O)C23CC4CC(CC(C4)C2)C3)cn1)c1ccco1 | inactive
Cc1ccc(S(=O)(=O)NCC(=O)NCC(=O)N2CCC(C)CC2)cc1 | inactive
O=C(NCCN1CCCCC1)Nc1cccc(C(F)(F)F)c1 | inactive
CC(=O)c1cccc(NC(=O)c2sc(Cl)nc2C)c1 | inactive
CC1CCN(C(=O)c2cc(-c3ccccc3O)on2)CC1 | inactive
C#CCOc1ccc(/C=C2\SC(=S)N(Cc3cccnc3)C2=O)cc1 | inactive
Cc1c(C(=O)OC2CCC(C)CC2)[nH]c2c1C(=O)CCC2 (centres undefined) | inactive
